Test results reported in the supplement of paper PMC10338343.
± gives the standard deviation.

Test system: MILI (PIWIL2) piRISC loaded with L1MC piRNA (26 nt)
Test: pre-steady-state target cleavage rate (min^-1); guide: L1MC piRNA 5'p-UAACUAAAUACUAUGCAAGCUGUAGG; MIWI and MILI are mouse PIWI proteins and EfPiwi is from a freshwater sponge; tags in brackets are library labels; higher = faster piRNA-guided slicing of the target
Settings: auxiliary factor: 500 nM mouse GTSF1
How it was run: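 A transcribed, DNA-blocked target RNA library (0.1 nM) and 1 nM active affinity-purified piRISC bearing one synthetic guide were incubated in HEPES–potassium acetate buffer at 33 °C for 0–8 or 0–960 min, either with or without 500 nM GTSF1 partner protein. Uncleaved targets were sequenced, normalised to depth and to weakly complementary targets, and pooled over three trials, with k3 capped at 0.0001 min^-1. The pre-steady-state cleavage rate was derived with a burst-and-steady-state fit.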

Q: With UCCUGGAACAGCAUGCAUAGUAUUAAGUUA as the sequence, how does the “pre-steady-state target cleavage rate” value read?
A: Its value is 0.219 ± 0.027.

Q: Which “pre-steady-state target cleavage rate” value does the source give for “UCCUGGAUGAGCUUGCAUAGUAUUUAGUUG [g2:g21:cont:t1G]” here?
A: Its value is 0.186 ± 0.019.

Q: Which “pre-steady-state target cleavage rate” value does the source give for UCCUGGUACUGCUUGCAUUGUAUUUAGUUA here?
A: The value was 0.0791 ± 0.015.

Q: For UCCUCCAACAGCUUGCAAAGUAUUUAGUUA, which “pre-steady-state target cleavage rate” value is on record?
A: The value was 0.155 ± 0.01.

Q: For UCCUGGUACAGCUUGCCUAGUAUUUAGUUA, which “pre-steady-state target cleavage rate” value is on record?
A: Its value is 0.213 ± 0.019.

Q: For UCCUGCUACAGCAUGCAUAGUAAUUAGUUA, which “pre-steady-state target cleavage rate” value is on record?
A: Its value is 0.225 ± 0.022.

Q: For UCCUGGAUCAGCUUGUCAUAGUAUUUAGUUA, which “pre-steady-state target cleavage rate” value is on record?
A: Its value is 0.21 ± 0.019.

Q: For UCCUCCUACUCCUUGCAUAGUAUUUAGUUA, which “pre-steady-state target cleavage rate” value is on record?
A: The value was 0.261 ± 0.021.

Q: For UCCUGCUACAGCUUGCAUAGUAGUUAGUUA, which “pre-steady-state target cleavage rate” value is on record?
A: Its value is 0.127 ± 0.03.

Q: How did the “pre-steady-state target cleavage rate” value turn out when UCCUGGUACAGCUUGCAUAGUAUUUAGAUUA was run?
A: The value was 0.131 ± 0.04.

Q: With UCCUGGAUGUCCUUGCAUAGUACUUAGUUA as the sequence, how does the “pre-steady-state target cleavage rate” value read?
A: Its value is 0.0548 ± 0.01.

Q: With UCCUGGAUGUGCGUUGCAUAGUAUUUAGUUA as the sequence, how does the “pre-steady-state target cleavage rate” value read?
A: Its value is 0.145 ± 0.016.

Q: UCCUGGAUGAGCAUGCAAAGUAUUUAGUUA was tested. Which “pre-steady-state target cleavage rate” value did it give?
A: Its value is 0.056 ± 0.011.

Q: For UCCUGGAUGAGCUUGCAUUGUAUUUAGUAA, which “pre-steady-state target cleavage rate” value is on record?
A: The value was 0.127 ± 0.021.

Q: UCCUGCAUCAGCUUGCAUAGUAUUUAGUAA was tested. Which “pre-steady-state target cleavage rate” value did it give?
A: The value was 0.223 ± 0.019.

Q: For UCCUGGAAGAGCUUGCAUUGUAUUUAGUUA, which “pre-steady-state target cleavage rate” value is on record?
A: The value was 0.208 ± 0.011.

Same assay, conditions: auxiliary factor: none (no GTSF1)

Q: For UCCUCCUGCAGCUUGCAUAGUAUUUAGUUA, which “pre-steady-state target cleavage rate” value is on record?
A: Its value is 0.0088 ± 0.0027.

Q: How did the “pre-steady-state target cleavage rate” value turn out when UCCUCCUACACCUAGCAUAGUAUUUAGUUA was run?
A: Its value is 0.0056 ± 0.0018.

Q: For UCCUGGAAGAGCUUGCAUAGUAUUUUGUUA, which “pre-steady-state target cleavage rate” value is on record?
A: Its value is 0.00584 ± 0.0025.

Q: How did the “pre-steady-state target cleavage rate” value turn out when UCCUGGAUCAGCUUGCAUAGUAUUUAGAAA was run?
A: The value was 0.00292 ± 0.0023.

Q: For UCCUGGUACAGCUUGCAUAGUAUUUAGUUUA, which “pre-steady-state target cleavage rate” value is on record?
A: The value was 0.0152 ± 0.005.

Q: With UCCUGGAUCAGACUUGCAUAGUAUUUAGUUA as the sequence, how does the “pre-steady-state target cleavage rate” value read?
A: Its value is 0.00843 ± 0.0023.

Q: How did the “pre-steady-state target cleavage rate” value turn out when UCCUGGAACUCCUUGCAUAGUAUUUAGUUA was run?
A: Its value is 0.00487 ± 0.0017.

Q: For UCCUGCUUCAGGUUGCAUAGUAUUUAGUUA, which “pre-steady-state target cleavage rate” value is on record?
A: Its value is 0.0111 ± 0.003.

Q: With UCCUGCUACAGGCUUGCAUAGUAUUUAGUUA as the sequence, how does the “pre-steady-state target cleavage rate” value read?
A: The value was 0.0112 ± 0.0031.

Q: Which “pre-steady-state target cleavage rate” value does the source give for UCCUGGAUCAGCUUGCGUAGUAUUUAGUUA here?
A: The value was 0.0107 ± 0.0029.

Q: How did the “pre-steady-state target cleavage rate” value turn out when UCCUGGAACAGCUUGCAUAGUAUGUAGUUA was run?
A: The value was 0.00343 ± 0.003.

Q: UCCUCCAACUGCUUGCAUAGUAUUUAGUUA was tested. Which “pre-steady-state target cleavage rate” value did it give?
A: The value was 0.00659 ± 0.0019.

Q: With UCCUGGAACACGAUGCAUAGUAUUUAGUUA as the sequence, how does the “pre-steady-state target cleavage rate” value read?
A: The value was 0.00495 ± 0.0023.

Q: UCCUGGUUCAGCUUGCAUACUAUUUAGUUA was tested. Which “pre-steady-state target cleavage rate” value did it give?
A: Its value is 0.00505 ± 0.0024.

Q: Which “pre-steady-state target cleavage rate” value does the source give for UCCUGGUUCAGCAUGCAUAGUAUUUAGUUA here?
A: The value was 0.0092 ± 0.0032.

Q: With UCCUGGAUGUCCUUGCAUAGUAUCUAGUUA as the sequence, how does the “pre-steady-state target cleavage rate” value read?
A: The value was 0.00287 ± 0.0025.

Q: Which “pre-steady-state target cleavage rate” value does the source give for UCCUGCUACAGCUUGCAUAGUAUUUUAGUUA here?
A: The value was 0.0106 ± 0.0025.

Q: With UCCUCCUACAGCUAGCAUAGUAUUUAGUUA as the sequence, how does the “pre-steady-state target cleavage rate” value read?
A: Its value is 0.00812 ± 0.0022.

Q: UCCUGCUACACGCUUGCAUAGUAUUUAGUUA was tested. Which “pre-steady-state target cleavage rate” value did it give?
A: Its value is 0.00682 ± 0.0029.

Q: How did the “pre-steady-state target cleavage rate” value turn out when UCCUGGAUCAGCUUGCAUAGUAUUUUGUUA was run?
A: Its value is 0.00819 ± 0.0028.

Q: Which “pre-steady-state target cleavage rate” value does the source give for UCCUGCUUCUGCUUGCAUAGUAUUUAGUUA here?
A: The value was 0.00864 ± 0.0018.

Q: With UCCUCCUAGUCCUUGCAUAGUAUUUAGUAA as the sequence, how does the “pre-steady-state target cleavage rate” value read?
A: Its value is 0.0027 ± 0.0023.

Q: UCCUGCUACAACUUGCAUAGUAUUUAGUUA was tested. Which “pre-steady-state target cleavage rate” value did it give?
A: The value was 0.00739 ± 0.0024.

Q: How did the “pre-steady-state target cleavage rate” value turn out when UCCUGGAUGUGCUUCGCAUAGUAUUUAGUUA was run?
A: The value was 0.00505 ± 0.0021.

Q: UCCUGGAACAGCAUGCAUAGUAUUAAGUUA was tested. Which “pre-steady-state target cleavage rate” value did it give?
A: The value was 0.00548 ± 0.0019.

Q: How did the “pre-steady-state target cleavage rate” value turn out when “UCCUGGAUGAGCUUGCAUAGUAUUUAGUUG [g2:g21:cont:t1G]” was run?
A: The value was 0.00606 ± 0.0029.

Q: With UCCUGGUACUGCUUGCAUUGUAUUUAGUUA as the sequence, how does the “pre-steady-state target cleavage rate” value read?
A: Its value is 0.00624 ± 0.0037.

Q: For UCCUCCAACAGCUUGCAAAGUAUUUAGUUA, which “pre-steady-state target cleavage rate” value is on record?
A: Its value is 0.00656 ± 0.0019.

Q: For UCCUGGUACAGCUUGCCUAGUAUUUAGUUA, which “pre-steady-state target cleavage rate” value is on record?
A: The value was 0.00843 ± 0.0026.

Q: Which “pre-steady-state target cleavage rate” value does the source give for UCCUGCUACAGCAUGCAUAGUAAUUAGUUA here?
A: Its value is 0.00692 ± 0.0027.

Q: Which “pre-steady-state target cleavage rate” value does the source give for UCCUGGAUCAGCUUGUCAUAGUAUUUAGUUA here?
A: The value was 0.00334 ± 0.0027.

Q: For UCCUCCUACUCCUUGCAUAGUAUUUAGUUA, which “pre-steady-state target cleavage rate” value is on record?
A: The value was 0.0087 ± 0.0018.

Q: Which “pre-steady-state target cleavage rate” value does the source give for UCCUGCUACAGCUUGCAUAGUAGUUAGUUA here?
A: The value was 0.00253 ± 0.0025.

Q: How did the “pre-steady-state target cleavage rate” value turn out when UCCUGGUACAGCUUGCAUAGUAUUUAGAUUA was run?
A: Its value is 0.00728 ± 0.0036.

Q: For UCCUGGAUGUCCUUGCAUAGUACUUAGUUA, which “pre-steady-state target cleavage rate” value is on record?
A: Its value is 0.00401 ± 0.0028.

Q: With UCCUGGAUGUGCGUUGCAUAGUAUUUAGUUA as the sequence, how does the “pre-steady-state target cleavage rate” value read?
A: Its value is 0.00925 ± 0.0032.

Q: For UCCUGGAUGAGCAUGCAAAGUAUUUAGUUA, which “pre-steady-state target cleavage rate” value is on record?
A: Its value is 0.00571 ± 0.002.

Q: UCCUGGAUGAGCUUGCAUUGUAUUUAGUAA was tested. Which “pre-steady-state target cleavage rate” value did it give?
A: Its value is 0.00311 ± 0.0025.

Q: With UCCUGCAUCAGCUUGCAUAGUAUUUAGUAA as the sequence, how does the “pre-steady-state target cleavage rate” value read?
A: The value was 0.00464 ± 0.0032.

Q: With UCCUGGAAGAGCUUGCAUUGUAUUUAGUUA as the sequence, how does the “pre-steady-state target cleavage rate” value read?
A: Its value is 0.00838 ± 0.0031.
